Results filed as inconclusive are left out. A call without a number means that no potency is given here. Calls of active or inactive are those of the source. The call rests on the fitted dose curve; in most records, active means well fitted curve in the direction sought with a large enough effect; inconclusive means small, poorly fitted or top-dose-only effect, or another doubt; inactive means no such curve, though single readings can be large; an effect the other way counts as inactive or inconclusive.
How the values were obtained:
[1] = molecular target: Tyrosine-protein kinase Yes (Homo sapiens) (UniProt P07947); experiment: qHTS for small molecule inhibitors of Yes1 kinase: Primary Screen (AID 686947); further: nearly all actives have a fitted effect of over 60% in size; further: potency means the concentration at half of the fitted maximal effect
Sequence of Tyrosine-protein kinase Yes (Homo sapiens) (P07947 whole entry, looked up): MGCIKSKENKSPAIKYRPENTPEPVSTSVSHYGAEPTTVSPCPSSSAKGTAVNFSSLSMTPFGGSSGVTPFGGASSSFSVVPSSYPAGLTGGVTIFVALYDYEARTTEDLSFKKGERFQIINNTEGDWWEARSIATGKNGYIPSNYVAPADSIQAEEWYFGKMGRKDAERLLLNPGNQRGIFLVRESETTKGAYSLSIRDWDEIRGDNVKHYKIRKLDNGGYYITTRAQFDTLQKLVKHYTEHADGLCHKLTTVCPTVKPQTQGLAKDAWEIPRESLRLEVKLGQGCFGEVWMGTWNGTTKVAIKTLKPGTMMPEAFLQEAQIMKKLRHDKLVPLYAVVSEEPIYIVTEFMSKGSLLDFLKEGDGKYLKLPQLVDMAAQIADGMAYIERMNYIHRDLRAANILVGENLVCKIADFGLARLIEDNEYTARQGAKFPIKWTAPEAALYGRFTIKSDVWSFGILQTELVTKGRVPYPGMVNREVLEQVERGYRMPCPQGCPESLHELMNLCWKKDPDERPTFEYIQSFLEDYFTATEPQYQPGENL
Outline: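 In this qHTS format, inhibition is expressed relative to DMSO controls with enzyme (maximum) and without enzyme (minimum). The 60 min room-temperature reaction uses 0.1 mM ATP, with ADP detected by luminescence.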

[2] = qHTS for small molecule inhibitors of Yes1 kinase: Counter Assay (AID 686950);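 further: no kinase present so only ADP-Glo detection of a fixed ADP amount is tested; luminescence from ADP-Glo reporting ADP in a fixed ATP and ADP mixture; series mostly up to about 77 µM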
Outline: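 ADP-Glo luminescence read after a 60 min room-temperature incubation of compound with an ATP/ADP mix (0.08 mM/0.02 mM) and no kinase, following a 20 min compound preincubation. Signal scaled between ATP+ADP (max) and 0.1 mM ATP-only (min) wells; Tris pH 7.5, Mg2+, DTT.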

| SMILES | Potency [1] | outcome [2] |
| --- | --- | --- |
| O=C(Nc1n[nH]c2cc(-c3cc(F)ccc3F)ccc12)C1CC1 | 26000 nM (active) | inactive |
| O=S1CCN(Cc2ccc(-c3ccc4ncnc(Nc5ccc(OCc6cccc(F)c6)c(Cl)c5)c4c3)o2)CC1 | 2070 nM (active) | inactive |
| COc1ccc(-c2ccncc2)cc1C(N)=O | inactive | inactive |
| CCCNc1cccc(-n2ncc3c(NN=Cc4ccncc4)ncnc32)c1 | 32.8 nM (active) | inactive |
| COC(=O)Nc1nc2ccc(Oc3ccc(NC(=O)Nc4ccccc4)cc3)cc2[nH]1 | inactive | inactive |
| Cc1ccc(O)cc1Nc1ccnc2cc(-c3ccccn3)ccc12 | 7.3 nM (active) | inactive |
| Cc1ccc(C(=O)NC2CCCCC2)cc1-c1ccc(C(=O)NCC2CC2)cc1 | inactive | inactive |
| Nc1nc(-c2ccc3c(c2)C(=Cc2cc(Br)c(O)c(Br)c2)C(=O)N3)cs1 | 1460 nM (active) | inactive |
| COC(=O)Nc1nc2ccc(Oc3ccc(NC(=O)Nc4cc(C(F)(F)F)ccc4F)cc3)cc2s1 | inactive | inactive |
| COC(=O)Nc1nc2ccc(Oc3ccc(NC(=O)Nc4cccc(Cl)c4)cc3)cc2[nH]1 | inactive | inactive |
| CCN(CC)S(=O)(=O)c1ccc(OC)c(Nc2ncc(-c3ccccc3)o2)c1 | 654 nM (active) | inactive |
| CNC(=O)c1cncc(C=Cc2c(Cl)cccc2Cl)c1 | 823 nM (active) | inactive |
| Oc1cccc(-c2nc(-c3ccccc3)[nH]c2-c2ccncc2)c1 | 923 nM (active) | inactive |
| Cc1cc(O)cc(C)c1C=Cc1cncc(-c2nn[nH]n2)c1 | 65.4 nM (active) | inactive |
| Cc1ccc(O)cc1Nc1ccnc2ccc(S(C)(=O)=O)cc12 | 2.1 nM (active) | inactive |
| CS(=O)(=O)CCN(CC#N)Cc1ccc(-c2ccc3ncnc(Nc4ccc(OCc5cccc(F)c5)c(Cl)c4)c3c2)o1 | inactive | inactive |
| CS(=O)(=O)CCNCc1cc(-c2cc3c(Nc4ccc(OCc5cccc(F)c5)c(Cl)c4)ncnc3s2)cs1 | 46300 nM (active) | inactive |
| c1ccc(Oc2ccc(Nc3ncc(-c4ccccc4)o3)cc2)cc1 | inactive | inactive |
| O=C1NC(=O)C(c2cccc(Cl)c2)=C1Nc1ccc(Cl)c(C(=O)O)c1 | inactive | inactive |
| Cc1cc(O)cc(C)c1C=Cc1cncc(C(=O)N(C)C)c1 | 23200 nM (active) | inactive |
| N#Cc1cccc(Nc2ncc(-c3ccccc3)o2)c1 | 26000 nM (active) | inactive |
| CS(=O)(=O)CCNCc1ccc(-c2ccc3ncnc(Nc4ccc(OCc5ccccc5)c(C(F)(F)F)c4)c3c2)o1 | inactive | inactive |

| SMILES | Potency [1] | outcome [2] |
| --- | --- | --- |
| Cc1ccc2c(-c3ccnc(Nc4ccccc4)n3)c(-c3ccc(F)cc3)nn2n1 | 116 nM (active) | inactive |
| CC1(C)CC(n2cnc(-c3ccc(F)cc3)c2-c2ccnc(N)n2)CC(C)(C)N1 | 5190 nM (active) | inactive |
| CS(=O)(=O)Nc1ccc(-c2ccc3c(NC(=O)C4CC4)n[nH]c3c2)cc1 | 20700 nM (active) | inactive |
| COc1cc2ncn(-c3cc(OCc4ccccc4C(F)(F)F)c(C(C)=O)s3)c2cc1OC | inactive | inactive |
| Nc1nccc(C#Cc2cncnc2Nc2ccc(OCc3cccc(F)c3)c(Cl)c2)n1 | inactive | inactive |
| CC(C)c1ccc(-c2cc(-c3cn[nH]c3-c3ccccn3)ccn2)cc1 | 23200 nM (active) | inactive |
| COc1cccc(-n2cnc3c(NN=Cc4ccncc4)ncnc32)c1 | 582 nM (active) | inactive |
| Nc1nc(-c2ccc(F)cc2)c(-c2ccc3ncccc3n2)s1 | 463 nM (active) | inactive |
| Nc1ncnc2occ(-c3ccc(NC(=O)Nc4cc(C(F)(F)F)cc(C(F)(F)F)c4)cc3)c12 | 3680 nM (active) | inactive |
| Cc1cc(Cl)cc2c(N=Nc3ccc(S(N)(=O)=O)cc3)c(O)[nH]c12 | 10400 nM (active) | inactive |
| O=S1CCN(Cc2ccc(-c3ccc4ncnc(Nc5ccc(OCc6ccccc6)c(Cl)c5)c4c3)o2)CC1 | 368 nM (active) | inactive |
| Cc1c2ccc(N(C)c3ccnc(Nc4cccc(S(N)(=O)=O)c4)n3)cc2nn1C | 519 nM (active) | inactive |
| c1ccc(COc2ccc(Nc3ncnc4ccc(-c5ccco5)cc34)cc2)cc1 | 3680 nM (active) | inactive |
| NC(=O)Cc1ccccc1Oc1nccc(-c2c(-c3ccc(F)cc3)ncn2C2CCNCC2)n1 | 36800 nM (active) | inactive |
| CCC(=O)Nc1ccc(C)c(-c2ccc(C(=O)NCC3CC3)cc2)c1 | inactive | inactive |
| CCn1c(-c2nonc2N)nc2c(N3CCCC3)nccc21 | inactive | inactive |
| CCn1c(-c2nonc2N)nc2ccncc21 | inactive | inactive |
| COc1ccc(-c2nn3ncccc3c2-c2ccnc(Nc3ccc(F)c(F)c3)n2)cc1 | 328 nM (active) | inactive |
| CC1=C(C(=O)Nc2ccc3[nH]ncc3c2)C(c2ccc3ccccc3c2)CC(=O)N1 (stereo not drawn) | 582 nM (active) | inactive |
| COc1cc2ncnc(Nc3ccc(C)c(O)c3)c2cc1OC | 164 nM (active) | inactive |
| O=C(O)c1ccc(Oc2nccc(-c3c(-c4ccc(F)cc4)ncn3C3CCNCC3)n2)cc1 | inactive | inactive |
| CN(C)c1ccc2[nH]c(O)c(C=Nc3ccc(S(N)(=O)=O)cc3)c2c1 | 4630 nM (active) | inactive |
